# Measured values: PubChem BioAssay AID2685 (National Center for Advancing Translational Sciences (NCATS), 2010)
# In all, about 320,000 compounds went through this assay and about 2,100 (0.66%) were called active. About 53% were inconclusive and are not listed. The call rests on the fitted dose curve; in most records, active means well fitted inhibition curve with a large enough effect in the signal ratio, with a control signal flat (not every such curve was filed as active); inconclusive means small, poorly fitted or top-dose-only effect, or effect the other way, or a change in a side signal; inactive means flat fitted curve, though single readings scatter; the % refers to the signal ratio. This excerpt belongs to a sample that is enriched for actives.
# Assay: qHTS Assay for Lipid Storage Modulators in Drosophila S3 Cells;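 on cell number change: cells counted by Cell Tracker Red CMTPX staining in the red channel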; on lipid storage change, negative = inhibition: on the % scale 0 is the no-effect control and ±100 the full control effect
# Settings: BODIPY lipid droplet fluorescence, 18-24 h, cells fed with added oleic acid; cell number change: measured here: cell count max response; series mostly up to 46.1 µM; lipid storage change, negative = inhibition: at the top concentration
# Outline: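 Laser-scanning cytometry quantifies lipid droplet accumulation (500–530 nm total intensity; droplet/cell object ratio) in oleic acid-fed (400 uM added) Drosophila S3 cells treated with a concentration series. 20 uM Triacsin C defined 100% inhibition.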
# Potency means the concentration at half of the fitted maximal effect.
Structure (SMILES),"lipid storage change, negative = inhibition",cell number change [%],outcome,Potency
C[N+]1(CCCCSc2ccc(O)cc2)CCCCC1,–,-4.93,–,4.61 µM (active)
COc1ccc(NS(=O)(=O)c2ccc(NC(C)=O)cc2)c(OC)c1,5.93% (inactive),0.633,–,–
Cc1cccc(OCC(=O)Nc2ccc(S(=O)(=O)Nc3cc(C)nc(C)n3)cc2)c1,1.01% (inactive),13.6,–,–
O=C(Cn1c(CSc2ccccc2)nc2ccccc21)Nc1ccccc1,2.53% (inactive),–,–,–
O=C(Cc1cccs1)Nc1ccccc1F,14% (inactive),10.1,–,–
O=[N+]([O-])c1ccc2c3n([n+]([O-])c2c1)CCN=C3c1ccc(Cl)cc1,8.37% (inactive),12.6,–,–
C#CCOc1ccc(C2C3=C(CC(C)(C)CC3=O)N(CC(=O)O)C3=C2C(=O)CC(C)(C)C3)cc1,–,-0.525,inactive,–
Cc1cc(=O)oc2cc(OCc3ccc(C(=O)OCC(=O)N(C)C4CCS(=O)(=O)C4)cc3)ccc12 (stereo not drawn),-1.78% (inactive),-7.42,–,–
COc1ccc(-c2cc(CNC(C)=O)on2)cc1,10.5% (inactive),0.804,–,–
CCOC(=O)C1=C(C)N=c2s/c(=C/c3ccc(OCC(=O)O)cc3)c(=O)n2C1c1ccc(OC)cc1OC (stereo not drawn),–,-12.6,–,11.6 µM (active)
CCc1ccc(NC(=O)C2=CC(c3ccc(OC)cc3)=NS(=O)(=O)N2C)cc1,–,-11.3,–,10.3 µM (active)
CCCCc1cc(=O)oc2cc(OCC(=O)NC(Cc3c[nH]c4ccc(O)cc34)C(=O)O)ccc12 (stereo not drawn),-8.02% (inactive),-11.2,–,–
O=C(NCCc1cnn(-c2ccccc2)c1)c1cc(COc2c(F)cccc2F)on1,15.2% (inactive),0.269,–,–
CN1C(=O)C(=C2CCCCCC2)SC1=S,8.65% (inactive),-2.61,–,–
CCCn1c(-c2cccc([N+](=O)[O-])c2)nc2c1c(=O)[nH]c(=O)n2Cc1ccccc1,18.3% (inactive),1.66,–,–
COc1ccc(C(C)NC(=O)c2ccc([N+](=O)[O-])cc2)cc1OC (stereo not drawn),3% (inactive),5.72,–,–
COc1ccc(CCNC(=O)C2CCN(C(=O)c3ccc(Br)cc3)CC2)cc1,–,-9.49,–,5.8 µM (active)
COc1ccc(CNc2nc3ccccc3n2C)c(OC)c1,-7.05% (inactive),-4.3,–,–
O=C(Sc1cccc2cccnc12)c1ccccc1Br,–,4.44,–,7.31 µM (active)
O=C(Cc1cccc(C(F)(F)F)c1)NCc1cccnc1,-11.2% (inactive),16.2,–,–
COc1ccc(N=C2S/C(=C\c3ccco3)C(=O)N2CC(C)C)cc1,–,-0.418,inactive,–
Cc1cc(=O)oc2cc(Oc3ccc(C(N)=O)cc3[N+](=O)[O-])ccc12,0.639% (inactive),5.31,–,–
CC1CCC2(CC1)NC(=O)N(CC(=O)NC(=O)Nc1ccc3c(c1)OCCO3)C2=O (stereo not drawn),2.79% (inactive),17.3,–,–
O=C(Nc1ccc(N2CCCC2)c(Cl)c1)c1ccco1,15.6% (inactive),-15.9,–,–
CCN(CC)CCn1c(=N)n(CC(O)c2ccco2)c2ccccc21 (stereo not drawn),–,6.57,inactive,–
CCOC(=O)C1CCN(C(=O)c2ccc(Oc3cc(Cl)cc(Cl)c3)o2)CC1,4.49% (inactive),4.65,–,–
CC(O)c1nc2ccc(C(=O)O)cc2[nH]1 (stereo not drawn),-2.22% (inactive),-0.214,–,–
